High-throughput results as filed in PubChem.
RTF Ca sens inh = cardiac RTF calcium desensitization | P19429+P45379 | IANBD-labeled cardiac RTF, Ca2+ fluorescence | inhibition, % at 7.15 µM | 340,000 tested, 0.12% active | AID 493244;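 active = inhibition above the mean inhibition of all tested compounds plus 3 SD, cut at about 17% in these data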;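 note: assay run at fixed EC70 calcium of 1.6 mM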
IDE inh = inhibits human insulin-degrading enzyme in HEK cells. 320,000 tested, 0.41% active. inhibition, % at 5.59 µM. P14735. FAbetaB cleavage, fluorescence polarization;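 active = percent inhibition above the average of all tested compounds plus 3 SD, set per screening campaign, cut at about 16% in these data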;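 note: IDE supplied by intact live HEK cells; FP after avidin binding of uncleaved biotin substrate so inhibition keeps polarization high; 0% = DMSO wells and 100% = 60 µM reference IDE inhibitor Ii1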
Target sequence (P14735 whole entry, looked up): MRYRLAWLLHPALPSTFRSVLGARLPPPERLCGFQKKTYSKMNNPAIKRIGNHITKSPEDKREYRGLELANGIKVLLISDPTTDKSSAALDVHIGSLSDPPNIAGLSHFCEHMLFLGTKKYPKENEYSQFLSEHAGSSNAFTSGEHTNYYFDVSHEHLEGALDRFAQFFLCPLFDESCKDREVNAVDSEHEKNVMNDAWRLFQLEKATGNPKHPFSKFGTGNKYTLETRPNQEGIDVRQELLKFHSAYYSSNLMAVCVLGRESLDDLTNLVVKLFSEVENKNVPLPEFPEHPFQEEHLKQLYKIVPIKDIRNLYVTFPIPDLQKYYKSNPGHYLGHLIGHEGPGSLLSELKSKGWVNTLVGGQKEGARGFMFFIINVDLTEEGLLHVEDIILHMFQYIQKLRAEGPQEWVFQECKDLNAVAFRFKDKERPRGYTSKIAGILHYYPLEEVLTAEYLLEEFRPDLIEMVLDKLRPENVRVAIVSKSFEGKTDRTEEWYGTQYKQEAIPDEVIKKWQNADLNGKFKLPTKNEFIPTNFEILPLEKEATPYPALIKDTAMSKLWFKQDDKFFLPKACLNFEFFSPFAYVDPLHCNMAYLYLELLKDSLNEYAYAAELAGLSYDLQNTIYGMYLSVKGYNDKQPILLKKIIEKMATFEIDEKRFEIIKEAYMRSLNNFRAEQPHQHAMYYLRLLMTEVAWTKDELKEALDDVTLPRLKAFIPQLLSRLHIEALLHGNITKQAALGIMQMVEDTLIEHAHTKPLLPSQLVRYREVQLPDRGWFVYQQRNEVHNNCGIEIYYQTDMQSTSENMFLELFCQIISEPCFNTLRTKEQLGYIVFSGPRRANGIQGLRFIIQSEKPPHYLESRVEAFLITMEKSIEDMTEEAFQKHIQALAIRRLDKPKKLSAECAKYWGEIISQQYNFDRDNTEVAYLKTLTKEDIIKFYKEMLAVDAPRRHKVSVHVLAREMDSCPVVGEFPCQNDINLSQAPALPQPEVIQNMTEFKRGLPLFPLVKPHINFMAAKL
cardiac RTF act = cardiac RTF calcium sensitization; IANBD-labeled TnC RTF fluorescence at EC20 calcium; 0% EC20 calcium, 100% full calcium; P19429+P45379; activation, % at 7.2 µM; 340,000 tested, 0.24% active;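 active = activation above the mean over all tested compounds plus 3 SD, cut at about 30% in these data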;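 note: rise in fluorescence read as greater calcium sensitivity of cardiac thin filaments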
IDE act = activators of human insulin-degrading enzyme in cells; P14735; HEK cells, FAbeta-B cleavage, fluorescence polarization; 0% vehicle, 100% cell-free pure enzyme wells; activation, % at 5.96 µM; 340,000 tested, 0.073% active;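 active = activation above the mean of all tested compounds plus 3 SD, set per screening campaign, cut at about 17% in these data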
The depositor's hits bear a star; x = no result shown. Only some compounds are listed: those with a hit (about 0.71% of all), similar ones and a draw of the others.

SMILES | RTF Ca sens inh | IDE inh | cardiac RTF act | IDE act
c1coc(-c2nc(-c3ccco3)c(-c3ccco3)nc2-c2ccco2)c1 | 106.8* | -7.4 | -36.1 | 2.6
Cc1ccc(OCCCC(=O)NC2CCCCC2)cc1 | -3.1 | 4.7 | 38.3* | -5.6
N#C/C(=C\Nc1ccc2cn[nH]c2c1)c1nc(-c2ccccc2)cs1 | -2.3 | x | -5.6 | 4.9
Cn1c2c(c(=O)n(C)c1=O)C(C(F)(F)F)(C(F)(F)F)N=C(CCC1CCCCC1)N2 | -2.3 | -1.8 | 45.0* | -0.2
CC(C)C[C@@H](CN)NC(=O)c1nc[nH]c1C(=O)N[C@@H](C)C(=O)CNC[C@H](CC(C)C)NC(=O)c1nc[nH]c1C(=O)N[C@@H](Cc1ccccc1)C(=O)O | -6.5 | x | -5.5 | 1.4
Cc1ccc(S(=O)(=O)NC(C)C(=O)NC(C)c2cccs2)cc1 (configuration not stated) | -1.9 | -1.8 | -2.2 | 6.7
COC(=O)C1=C(C)N(Cc2ccccc2)C(=NCc2cccc(C(F)(F)F)c2)N[C@H]1c1cccc(C(F)(F)F)c1 | -3.0 | 5.1 | 5.1 | 28.8*
O=c1[nH]c2c(s1)C=Nc1ccccc1N2 | -100.4 | 0.9 | 78.4* | 1.6
COc1ccc2c(-c3ccccc3)cc(SCC(=O)NC(N)=O)nc2c1 | -5.9 | 4.6 | 4.2 | 25.7*
O=C(CNC(=O)c1ccc(Br)cc1)NCC(=O)OCC(=O)c1ccc([N+](=O)[O-])cc1 | -3.1 | 17.3* | 3.8 | -5.1
CC(C)CC1C(C#N)=C(N)SC(N)=C1C#N | -36.8 | 13.1 | 41.8* | -7.0
CN1CCC2(CC1)C1CN(C)CC=C1C(C#N)=C(N)C2(C#N)C#N (configuration not stated) | -44.1 | -0.5 | 36.5* | 2.6
CCOC(=O)c1c(C)[nH]c(C)c1C(=O)COC(=O)c1sccc1C | 0.4 | -4.4 | 5.2 | 2.0
N#C/C(=C\C=C\c1ccccc1)c1nc(-c2ccc3c(c2)OCO3)cs1 | -23.6 | -0.2 | 34.5* | 0.9
Cc1cccc(/C=C\c2nc3ccccc3c(=O)[nH]2)c1 | -0.7 | 6.3 | 1.9 | -2.7
S=C1NC(c2cccs2)=CC(c2ccc(Br)cc2)N1 (configuration not stated) | 1.3 | 16.6* | 0.0 | -4.5
CCc1ccc[n+](-c2[nH]c(=O)sc2/C=N/N=C(\[O-])c2ccncc2)c1 | -1.2 | 4.3 | 3.6 | 6.8
COc1ccc(N=Nc2nc3cc(Br)c(Br)cc3n2C)c(OC)c1 | -42.3 | -17.6 | 47.4* | 11.1
CCN1/C(=C/C=C2/SC(=Nc3cccc4ncccc34)N(C)C2=O)Sc2ccccc21 | -27.9 | x | 41.2* | -17.7
CCCCn1c(N)c(N(CCOC)C(=O)c2ccc(-n3c(C)ccc3C)cc2)c(=O)[nH]c1=O | -4.1 | -0.7 | 14.4 | 1.1
CCN1/C(=C/c2ccc3cc(C)ccc3[n+]2CC)Sc2cc(C)c(C)cc21 | -193.2 | x | 36.4* | -227.4
Cc1ccc(N2CC(C(=O)N3CCC(C(=O)Nc4cccc(Br)c4)CC3)CC2=O)cc1 (configuration not stated) | 2.5 | 3.8 | -2.6 | -3.8
O=C1C=C(c2ccc(-c3ccccc3)cc2)C[C@@H](c2ccc3c(c2)OCO3)C1 | 8.8 | 0.6 | -2.2 | 42.7*
COC(=O)c1cc(NC(=O)Nc2cccc(Cl)c2)ccc1Cl | -5.0 | 0.2 | 5.4 | 0.6
Cc1cc2ccccc2n2c(SCC(=O)Nc3ccc(S(=O)(=O)N4CCC(C)CC4)cc3)nnc12 | -1.5 | 5.6 | -3.7 | -2.2
SMILES | RTF Ca sens inh | IDE inh | cardiac RTF act | IDE act
CCOC(=O)/C(C#N)=C\c1ccc(CC)s1 | -12.9 | 0.1 | -2.3 | -3.4
COc1ccc(-c2noc(CCC(=O)NCCc3ccccc3)n2)cc1 | -4.3 | 1.1 | 37.8* | -4.0
C#CCOCCOCCOCCNc1nc(N2CCN(C(=O)CCCCCCCCCCNC(=O)[C@H](CCCCN)n3cc(CCCC(=O)O)nn3)CC2)nc(N2CCN(C(=O)CCCCCCCCCCNC(=O)[C@H](CCCN=C(N)N)n3cc(C[C@@H](C)CC)nn3)CC2)n1 | 5.0 | 5.0 | 10.4 | 25.9*
COC(=O)C(C(=O)OC)c1ncccc1[N+](=O)[O-] | 0.2 | -3.2 | 1.6 | 17.8*
O=[N+]([O-])c1cnc(Nc2ccccc2)nc1Nc1ccccc1 | -6.1 | 3.9 | 4.5 | 1.1
Cc1ccc[n+](CC(=O)c2ccc(Cl)cc2)c1 | -1.4 | 4.9 | 3.5 | 3.3
C#CCOCCOCCOCCNc1nc(N2CCN(C(=O)CCCCCCCCCCNC(=O)[C@H](CCCCN)n3cc(CCO)nn3)CC2)nc(N2CCN(C(=O)CCCCCCCCCCNC(=O)[C@H](CCCN=C(N)N)n3cc(C[C@@H](C)CC)nn3)CC2)n1 | 2.9 | 1.3 | 5.2 | 40.1*
C=CCN1C(=O)/C(=C/c2ccc(OC)cc2)S/C1=N/c1nccs1 | -13.4 | 0.7 | -5.5 | 0.3
COc1ccc2nc3ccccc3nc2c1NC(=O)c1ccc(Cl)cc1Cl | -35.2 | -0.2 | 360.7* | -8.0
Cc1cc(C=C2C(=O)c3ccccc3C2=O)c(C)n1-c1ccccc1 | -14.6 | -1.5 | 45.2* | -8.7
COc1ccc(N=C2NC(=O)S/C2=C\c2ccc(N(C)C)cc2)cc1 | -113.8 | 30.2* | 174.2* | -25.5
COc1ccc2c(c1)[nH]c1c(N3CCSCC3)ncnc12 | -0.4 | 14.2 | 5.2 | -7.5
COc1ccc(CNC(=O)c2cccc(NC(=O)CC3SC(N4CCCCC4)=NC3=O)c2)cc1 (configuration not stated) | -10.9 | 8.3 | -5.3 | 0.1
CCCCCc1nnc(NC(=O)C2CCCO2)s1 (configuration not stated) | 2.3 | 1.3 | 4.0 | 35.7*
O=C(Nc1n[nH]c(C(F)(F)F)n1)C1CC1 | -2.4 | -2.0 | 10.6 | 6.3
CCc1ccc(C(=O)Nc2ccc(OC)c(S(=O)(=O)N3CCOCC3)c2)cc1 | 7.3 | -1.7 | 3.0 | 1.5
CC1(C(=O)Nc2nc3ccccc3s2)CC1(Br)Br (configuration not stated) | -5.3 | x | 5.7 | 0.6
CCOc1ccc(C(C)=O)cc1Cn1c(=O)oc2ccccc21 | 3.1 | 2.4 | -6.5 | -0.5
CC1=CC(=C(C#N)c2nc3ccccc3s2)C=C(C)N1c1ccc(F)cc1 | -6.7 | -3.8 | 110.3* | -6.2
